Screen size: about 65,000 compounds; about 2,100 (3.2%) showed an effect of 50% or more. The median lay at about -52%. What follows is part of a selection rich in strong results, with near analogues and random picks from the rest.
system: Plasmodium falciparum; assay: Screen against P. falciparum Asexual Blood Stage (ABS), at 5uM; assay type: functional, Dd2; conditions: tested at 5 uM

SMILES | INHIBITION [%]
CCCc1nc(CNC(C)Cn2cccn2)cs1 (stereo not drawn) | -91.5
c1ccc(NC[C@@H]2CCC[C@@H]3CN(Cc4cc[nH]n4)C[C@@H]32)nc1 | -29.8
CC(C)c1nc(C2CCCNC2)no1 (stereo not drawn) | -62.1
O=C1N(Cc2ccccn2)C[C@H]2CN(C3CCOCC3)CCN12 | -92.3
CCCN1CCN(C(=O)c2ccc(Cl)cn2)[C@H]2CS(=O)(=O)C[C@H]21 | -54.2
Cc1nn(C)c2ncc(S(=O)(=O)N3CCN4CCCC4C3)cc12 (stereo not drawn) | -67.5
Cc1ccc(CN2CC3(CCN(C(=O)c4cccnc4)C3)C2)o1 | -143
O=C(c1cnccn1)N1CCN2C[C@H](Oc3cccnc3)C[C@H]2C1 | -106
CN1CCN(C[C@H]2CN3CC[C@H]2C[C@@H]3CNC(=O)c2ccco2)CC1 | -59.7
Cc1noc(C)c1CN1CCO[C@H]2[C@H](Oc3ccccn3)CC[C@@H]21 | -42.5
O=C(Cc1c(F)cccc1F)N1CCN(CC(=O)N2CCCC2)CC1 | -130
Cc1cccc(Cc2cc(C)nc(C3CCCNC3)c2)c1 (stereo not drawn) | 80.1
O=C(c1ccco1)N1CCN2C[C@H](Oc3cncnc3)C[C@H]2C1 | -20.6
Cc1ccc(-n2nnc(CC(=O)N3CCN(C(C)C)CC3)c2C)cc1 | -42.3
Cc1n[nH]c(C)c1CC(=O)N1CCN(C)C2(CCNC(=O)CC2)C1 (stereo not drawn) | -115
Cc1noc(C)c1CN1C[C@@H]2C[C@@H](C)O[C@@H]2C1 | -75.1
Cc1cnc(N2CC3(CCN(Cc4cccnc4)C3)C2)nc1 | 12.1
COc1ccc(C(=O)C2CCCN(Cc3cc(C)n[nH]3)C2)c(OC)c1 (stereo not drawn) | -4.88
CCc1[nH]c2c(CNc3nccc(N)n3)cc(C)cc2c1C | 90.9
CCC1CCCN(Cc2nc(N)c3ccccc3n2)C1 (stereo not drawn) | 74
CC1=C(CCN2C[C@H](O)[C@@H](N3CCOCC3)C2)C(C)(C)CCC1 | 78.3
COC[C@H]1CC[C@@H]2[C@@H](CCN2Cc2ccccn2)O1 | -7.67
CCn1c(C)nnc1CN(C)C1CCN(CCOc2ccccc2)C1 (stereo not drawn) | -23.4
COCC1CC2(CCN(Cc3ccccn3)CC2)CN1C(C)C (stereo not drawn) | 9.58
COCc1cncc2c1CCN(Cc1cccs1)C2 | -1.55

SMILES | INHIBITION [%]
c1ccc(NC[C@@H]2CCC[C@@H]3CN(Cc4nccs4)C[C@@H]32)nc1 | 57.1
Cc1nc(C2(NCC(=O)NCc3cccs3)CCCCC2)no1 | -130
c1ccc(CN2CCO[C@H]3[C@H](OCCN4CCCC4)CC[C@@H]32)nc1 | 30
Fc1cnc(N2CCCC3(CCN(Cc4ccoc4)C3)C2)nc1 (stereo not drawn) | 73.7
Cc1cnn(CCNCc2csc(-c3ccsc3)n2)c1 | 72.3
Cc1cnc(N2CCOC3(CCCN(C)C3)C2)nc1 (stereo not drawn) | 14.9
Clc1cccc(N[C@H]2CCCN[C@H]2Cc2ccccc2)c1 | 92.8
CO[C@@H]1CN(Cc2scnc2C)[C@@H]2CCCO[C@@H]21 | -39.6
O=C1[C@H]2CN(Cc3ccco3)C[C@H]2CN1c1cncnc1 | -54.3
Cc1cccc(CN2C[C@@H](NC(=O)C3CC3)[C@H]3OCCC[C@H]32)n1 | -83.3
CN(C)CCN1CCCC12CCCN(C(=O)c1cccnc1)C2 (stereo not drawn) | -10.1
CN(C)CCN1CCC(NC2CSCCc3ccccc32)CC1 (stereo not drawn) | 76.5
c1ccc(CN2CC[C@H]3CO[C@H](CNc4ncccn4)[C@H]3C2)nc1 | -30.4
Brc1ccc(CN2CCC(NCc3ncc[nH]3)CC2)cc1 | 83.5
Cn1nc(CN2CCCCC(N)C2)c2c(Cl)cccc21 (stereo not drawn) | 66.2
CCN1CCN(c2cncc(Cl)n2)CC1 | -13.6
COc1ccccc1CNC(C)c1ccc(-n2ccnc2)cc1 (stereo not drawn) | 78.4
c1cnc(N2CCCC3(CCN(Cc4ccsc4)C3)C2)nc1 (stereo not drawn) | 68.1
Cc1cc(N2CCC(O)(CN(C)C)C2)c2cc3c(cc2n1)OCO3 (stereo not drawn) | 89.9
CC(C)=CCN1CCC2(CC1)CC(=O)N(Cc1cc(F)cc(F)c1)C2 | 75
O=C(Cc1ccccn1)N1CCN2C[C@H](Oc3cncnc3)C[C@H]2C1 | -1.9
CCN1CCCC12CCN(Cc1cccnc1OC)CC2 | -69.1
CCn1ccnc1CN(C)C1CCCN(CCCc2ccccc2)C1 (stereo not drawn) | 86.8
CCS(=O)(=O)N1CCC2(C1)C(=O)N(C)CCN2Cc1ccncc1 (stereo not drawn) | -177
COCC(=O)NC[C@H]1C[C@@H]2CCN1C[C@@H]2c1cc(-c2cccs2)nn1C | -43.2

SMILES | INHIBITION [%]
O=C1N(c2cncnc2)CCC12CCCN(Cc1cccnc1)C2 (stereo not drawn) | -88.1
c1ccc(CN2C[C@@H]3COC[C@]3(COCC3CCOCC3)C2)nc1 | -61.3
COCCCN1CCCCC12CC(=O)N(Cc1ccccn1)C2 (stereo not drawn) | -98.8
Cc1nc(C2(NCc3ccc(C#N)cc3F)CCCCC2)no1 | -32.3
c1ccc(CN2CC[C@@H]3[C@@H](CO[C@@H]3CNc3ncccn3)C2)nc1 | -169
CN1CCC2(Cc3ccccc3NC2=O)C1 (stereo not drawn) | 8.23
O=S(=O)(NC1CCC12CCN(CC1CC1)CC2)c1ccccc1 (stereo not drawn) | 71.2
Fc1cnc(N2CCCC3(CCN(Cc4nccs4)C3)C2)nc1 (stereo not drawn) | 25.5
COc1ncnc(N)c1CNCCc1ccccc1 | -136
c1cncc(CN2C[C@H]3CCC[C@@H](CNc4cnccn4)[C@H]3C2)c1 | -3.45
Cc1n[nH]cc1CNC1(c2ccc(F)cc2)CCCC1 | 83.4
CCOc1c(Br)cc(C2c3c(n[nH]c3C)N=C3COC(=O)C32)cc1OC (stereo not drawn) | 81.1
Cc1cc(Cc2ccccc2C)cc(C2CCCNC2)n1 (stereo not drawn) | 78.9
Cc1cccc(CO[C@@H]2CC[C@H]3[C@H]2OCCN3Cc2ccsc2)n1 | -46.8
Fc1cnc(N2CCCC3(CCN(Cc4ccsc4)C3)C2)nc1 (stereo not drawn) | 87.6
Cc1cc(N2CCCC(O)(CN(C)C)C2)c2cc3c(cc2n1)OCO3 (stereo not drawn) | 80.2
Cc1cc(CN2CC[C@H]3C(=O)N(c4ccsc4)CCO[C@H]3C2)no1 | -34.2
Cc1cc(C)c2cc(CNC3CCCCC3)c3nn(C)c(=O)n3c2c1 | 79.7
Cc1cc(C)c(CNc2ncnc3ccsc23)c(=O)[nH]1 | -52
O=C1[C@@H]2CN(Cc3ccccn3)C[C@H]2CCN1c1cncnc1 | -99.9
O=C(N[C@H]1CN(Cc2cccs2)[C@@H]2CCCO[C@H]12)c1cccnc1 | -57.9
Cc1nc2c(c(NCc3ccc(-c4ccccn4)s3)n1)CCNCC2 | 73.6
Cc1cc(O)nc(C2CCCNC2)n1 (stereo not drawn) | -1.25
Cc1cccc(CN2CCC(Cc3ccccc3F)CC2)n1 | 94
CC(=O)N1CCCC2(CN(Cc3ccncc3)CCO2)C1 (stereo not drawn) | -47.6

SMILES | INHIBITION [%]
COCCN1CCN(c2ccc(C)nn2)Cc2ccc(C)nc21 | -54.8
Cc1cccnc1CN1CC[C@H](Oc2cccc(F)c2)[C@@](C)(O)C1 | 75
Cc1ccc(CN2C[C@@H](OCc3ccccn3)[C@H]3COC[C@H]32)o1 | -72.9
OCCCN1CCc2[nH]nc(C(c3ccccc3)c3ccccc3)c2C1 | 73
Cc1ccccc1CNCc1cc(Cl)ccc1O | 75.4
CN(C)C(=O)CN1CCN(C(=O)Cc2csc(-c3ncccn3)n2)CC1 | 6.7
Cc1csc(C2(NCC(O)COC(C)C)CCCC2)n1 (stereo not drawn) | -14.1
O=C(c1cccnc1)N1CCN2C[C@H](Oc3cncnc3)C[C@H]2C1 | -64.5
Cc1c(CN2CCCC(C(=O)c3ccccc3)C2)cc(C#N)n1C (stereo not drawn) | 44.6
CCCN1CCN(C(=O)c2ccnc(N)c2)[C@H]2CS(=O)(=O)C[C@H]21 | -88.3
COCCc1ncc(CN2CCCC(C(=O)c3ccccc3)C2)cn1 (stereo not drawn) | -145
O=C1CC2(CCN(Cc3cccnc3)C2)CN1c1cccc(F)c1 (stereo not drawn) | -34.7
CCC(O)CN1CCN(C(=O)Cc2c(C)nc(C)[nH]c2=O)CC1 (stereo not drawn) | -143
Cc1nc(NCCC23CCCN2CCC3)cc(C2CCCNC2)n1 (stereo not drawn) | -29.1
Fc1cnc(N2CCOCC3(CCCNC3)C2)nc1 (stereo not drawn) | -11.2
COCCN1CCC2(COCc3cnc(N(C)C)nc32)C1 (stereo not drawn) | -35.3
CO[C@H]1CCN(S(=O)(=O)c2cccnc2)[C@@H]2CN(CC3CC3)C[C@H]12 | 31
Cc1nn(C)c(C)c1CCn1cncc1-c1ccc2c(c1)CC(C)N2C (stereo not drawn) | 82.6
c1ccc(NC[C@@H]2CCC[C@@H]3CN(c4ncccn4)C[C@@H]32)nc1 | 72.9
CCc1nc(CN2CCN(C(=O)Cc3c(C)noc3C)CC2)cs1 | -46.1
Cc1cnccc1CN1CC[C@H](Oc2cccc(F)c2)[C@@](C)(O)C1 | 80.2
CC(C)CN1C(=O)CO[C@@H]2CNC[C@H]21 | -4.26
CCCN(CCN(C)C)C(=O)Cc1cn2ccsc2n1 | -76.3
